# From article PMC7862700, “An all-to-all approach to the identification of sequence-specific readers for epigenetic DNA modifications on cytosine”
# How the values were obtained:
# Assay in all cases: DAPPL (digital affinity profiling via proximity ligation, sequencing); 10 mM Tris-HCl pH 7.5, 50 mM NaCl, 1 mM DTT, 4% glycerol, room temperature, 30 min; GST-TFs on glutathione beads, 16-mer random dsDNA library, 0.1% formaldehyde crosslink after washing; high values mean tight binding
# FLI1 = target: T1, FLI1 (Homo sapiens, UniProt Q01543 1-452); conditions: protein: recombinant; tags: N-terminal GST; dsDNA, one strand shown
# T1 sequence: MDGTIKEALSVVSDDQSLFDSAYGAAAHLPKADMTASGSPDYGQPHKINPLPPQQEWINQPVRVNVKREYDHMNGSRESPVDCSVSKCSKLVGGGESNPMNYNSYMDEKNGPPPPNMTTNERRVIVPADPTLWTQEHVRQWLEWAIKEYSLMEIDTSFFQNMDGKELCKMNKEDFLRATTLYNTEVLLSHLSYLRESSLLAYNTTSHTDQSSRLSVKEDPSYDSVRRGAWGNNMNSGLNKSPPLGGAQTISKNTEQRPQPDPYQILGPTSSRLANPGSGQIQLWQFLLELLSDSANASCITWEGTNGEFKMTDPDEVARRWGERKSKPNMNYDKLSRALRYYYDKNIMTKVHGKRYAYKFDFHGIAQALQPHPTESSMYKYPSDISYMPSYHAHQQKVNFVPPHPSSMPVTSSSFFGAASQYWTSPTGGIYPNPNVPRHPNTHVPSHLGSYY
# Method in brief: (§1)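 Beads coated with glutathione captured GST-fused human transcription factors that had been expressed in yeast, and the factors were then given DNA barcodes and pooled with a tag-only sample. The pools were incubated with 200 nmole of a random double-stranded 16-mer DNA library in Tris/NaCl/DTT/glycerol buffer for 30 min at room temperature, washed, crosslinked with 0.1% formaldehyde and proximity-ligated with BsaI/T4 ligase at 37 °C for 1 h. PCR amplification and Illumina NextSeq500 sequencing came last. Binding signal is each hexamer's read frequency for a factor divided by its frequency for the tag-only sample.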
# ELK1 = target: T2, ELK1 (Homo sapiens, UniProt P19419 1-428); conditions: protein: recombinant; tags: N-terminal GST; dsDNA, one strand shown
# T2 sequence: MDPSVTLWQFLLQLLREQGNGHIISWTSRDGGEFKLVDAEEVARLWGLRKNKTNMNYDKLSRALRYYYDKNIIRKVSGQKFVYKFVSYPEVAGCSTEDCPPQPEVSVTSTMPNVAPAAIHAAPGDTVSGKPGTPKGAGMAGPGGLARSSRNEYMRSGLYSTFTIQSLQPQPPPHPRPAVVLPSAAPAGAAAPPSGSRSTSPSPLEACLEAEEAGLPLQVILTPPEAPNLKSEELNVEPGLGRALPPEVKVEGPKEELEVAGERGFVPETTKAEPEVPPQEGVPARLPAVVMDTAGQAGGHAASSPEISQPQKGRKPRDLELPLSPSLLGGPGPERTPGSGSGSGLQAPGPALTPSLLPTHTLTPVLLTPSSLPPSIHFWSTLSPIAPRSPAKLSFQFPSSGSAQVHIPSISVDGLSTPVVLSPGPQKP
# Method in brief: as §1
# GABPA = target: T3, GABPA (Homo sapiens, UniProt Q06546 1-454); conditions: protein: recombinant; tags: N-terminal GST; dsDNA, one strand shown
# T3 sequence: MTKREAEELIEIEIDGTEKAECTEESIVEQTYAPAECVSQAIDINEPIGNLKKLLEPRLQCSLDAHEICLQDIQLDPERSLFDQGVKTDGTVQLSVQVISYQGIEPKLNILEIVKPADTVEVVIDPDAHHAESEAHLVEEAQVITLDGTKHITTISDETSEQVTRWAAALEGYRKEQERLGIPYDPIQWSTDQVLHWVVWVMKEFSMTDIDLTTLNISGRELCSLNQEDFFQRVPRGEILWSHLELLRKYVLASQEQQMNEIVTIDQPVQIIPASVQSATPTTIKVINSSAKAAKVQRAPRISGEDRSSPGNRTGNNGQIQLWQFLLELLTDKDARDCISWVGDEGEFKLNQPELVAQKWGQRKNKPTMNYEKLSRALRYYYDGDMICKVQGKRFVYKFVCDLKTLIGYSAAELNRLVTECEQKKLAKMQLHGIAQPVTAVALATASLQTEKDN
# Method in brief: as §1
# ERG = target: T4, ERG (Homo sapiens, UniProt P11308 1-479); conditions: protein: recombinant; tags: N-terminal GST; dsDNA, one strand shown
# T4 sequence: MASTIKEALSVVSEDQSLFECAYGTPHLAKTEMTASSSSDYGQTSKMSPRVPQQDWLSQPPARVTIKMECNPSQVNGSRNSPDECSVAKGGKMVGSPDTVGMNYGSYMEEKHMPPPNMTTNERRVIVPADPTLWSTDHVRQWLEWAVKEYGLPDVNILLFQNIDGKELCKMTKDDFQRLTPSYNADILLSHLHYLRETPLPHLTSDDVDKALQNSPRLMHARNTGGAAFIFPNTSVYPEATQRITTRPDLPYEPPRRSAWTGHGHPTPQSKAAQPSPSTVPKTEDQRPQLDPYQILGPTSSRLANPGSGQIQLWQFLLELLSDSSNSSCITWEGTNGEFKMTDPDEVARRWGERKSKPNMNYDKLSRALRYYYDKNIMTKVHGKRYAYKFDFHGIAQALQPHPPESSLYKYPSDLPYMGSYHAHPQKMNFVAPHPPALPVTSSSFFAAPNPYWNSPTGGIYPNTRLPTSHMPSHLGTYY
# Method in brief: as §1
# ELF1 = ELF1 (Homo sapiens, UniProt P32519 1-619); conditions: protein: recombinant; tags: N-terminal GST; dsDNA, one strand shown
# Chain of ELF1 (P32519 whole entry): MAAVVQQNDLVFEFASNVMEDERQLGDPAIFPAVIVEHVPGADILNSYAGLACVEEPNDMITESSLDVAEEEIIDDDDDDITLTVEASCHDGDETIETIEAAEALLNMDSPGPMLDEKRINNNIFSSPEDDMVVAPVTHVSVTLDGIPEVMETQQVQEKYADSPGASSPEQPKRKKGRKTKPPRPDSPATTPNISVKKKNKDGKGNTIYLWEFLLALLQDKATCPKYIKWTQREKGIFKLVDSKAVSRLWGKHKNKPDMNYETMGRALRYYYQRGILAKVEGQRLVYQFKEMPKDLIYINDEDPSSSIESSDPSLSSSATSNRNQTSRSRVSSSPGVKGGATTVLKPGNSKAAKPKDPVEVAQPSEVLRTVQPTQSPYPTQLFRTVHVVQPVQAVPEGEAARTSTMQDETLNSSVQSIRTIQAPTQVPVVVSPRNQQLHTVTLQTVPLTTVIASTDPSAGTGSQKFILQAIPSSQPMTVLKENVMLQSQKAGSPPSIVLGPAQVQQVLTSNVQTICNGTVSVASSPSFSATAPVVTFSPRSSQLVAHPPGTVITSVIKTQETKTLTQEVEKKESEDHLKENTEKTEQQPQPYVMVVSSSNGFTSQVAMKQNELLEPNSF
# Method in brief: as §1
# EHF = target: T5, EHF (Homo sapiens, UniProt Q9NZC4 1-300); conditions: protein: recombinant; tags: N-terminal GST; dsDNA, one strand shown
# T5 sequence: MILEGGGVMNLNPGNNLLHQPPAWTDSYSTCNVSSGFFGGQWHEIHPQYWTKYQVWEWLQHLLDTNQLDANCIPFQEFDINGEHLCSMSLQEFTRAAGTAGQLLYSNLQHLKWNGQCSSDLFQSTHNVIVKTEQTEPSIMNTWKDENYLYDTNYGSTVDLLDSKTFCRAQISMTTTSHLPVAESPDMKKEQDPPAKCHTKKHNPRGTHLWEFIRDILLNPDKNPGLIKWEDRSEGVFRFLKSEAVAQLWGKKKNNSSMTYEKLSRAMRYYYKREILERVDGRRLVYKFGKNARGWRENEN
# Method in brief: as §1
# SPI1 = SPI1 (Homo sapiens, UniProt P17947 1-270); conditions: protein: recombinant; tags: N-terminal GST; dsDNA, one strand shown
# Method in brief: as §1
# SPIB = SPIB (Homo sapiens, UniProt Q01892 1-262); conditions: protein: recombinant; tags: N-terminal GST; dsDNA, one strand shown
# Chain of SPIB (Q01892 whole entry): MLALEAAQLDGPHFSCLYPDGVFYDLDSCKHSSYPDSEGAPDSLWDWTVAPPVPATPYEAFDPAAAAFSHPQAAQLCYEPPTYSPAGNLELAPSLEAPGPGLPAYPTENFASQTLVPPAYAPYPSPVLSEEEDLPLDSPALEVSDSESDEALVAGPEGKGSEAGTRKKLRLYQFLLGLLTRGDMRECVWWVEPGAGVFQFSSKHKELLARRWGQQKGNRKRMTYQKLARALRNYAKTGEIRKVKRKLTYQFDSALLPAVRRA
# Method in brief: as §1
# ELK3 = target: T6, ELK3 (Homo sapiens, UniProt P41970 1-407); conditions: protein: recombinant; tags: N-terminal GST; dsDNA, one strand shown
# T6 sequence: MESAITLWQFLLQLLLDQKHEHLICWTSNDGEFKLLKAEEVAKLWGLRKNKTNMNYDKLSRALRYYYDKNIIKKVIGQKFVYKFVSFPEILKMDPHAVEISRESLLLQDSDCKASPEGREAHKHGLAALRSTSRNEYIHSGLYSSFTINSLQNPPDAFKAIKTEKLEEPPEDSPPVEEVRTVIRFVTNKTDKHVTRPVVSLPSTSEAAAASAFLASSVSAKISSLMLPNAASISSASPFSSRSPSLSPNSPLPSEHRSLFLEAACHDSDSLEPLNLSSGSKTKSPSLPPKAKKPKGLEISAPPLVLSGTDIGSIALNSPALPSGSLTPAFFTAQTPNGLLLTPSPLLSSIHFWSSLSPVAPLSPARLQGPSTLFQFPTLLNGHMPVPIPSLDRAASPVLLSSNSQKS
# Method in brief: as §1
# FEV = target: T7, FEV (Homo sapiens, UniProt Q99581 1-238); conditions: protein: recombinant; tags: N-terminal GST; dsDNA, one strand shown
# T7 sequence: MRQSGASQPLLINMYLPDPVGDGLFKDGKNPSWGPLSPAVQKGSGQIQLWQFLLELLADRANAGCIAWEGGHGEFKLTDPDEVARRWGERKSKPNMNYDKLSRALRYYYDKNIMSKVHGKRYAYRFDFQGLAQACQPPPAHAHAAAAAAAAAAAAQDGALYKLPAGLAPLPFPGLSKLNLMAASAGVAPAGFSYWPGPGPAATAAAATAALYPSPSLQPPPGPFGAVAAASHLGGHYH
# Method in brief: as §1
# ETV5 = ETV5 (Homo sapiens, UniProt P41161 1-510); conditions: protein: recombinant; tags: N-terminal GST; dsDNA, one strand shown
# Chain of ETV5 (P41161 whole entry): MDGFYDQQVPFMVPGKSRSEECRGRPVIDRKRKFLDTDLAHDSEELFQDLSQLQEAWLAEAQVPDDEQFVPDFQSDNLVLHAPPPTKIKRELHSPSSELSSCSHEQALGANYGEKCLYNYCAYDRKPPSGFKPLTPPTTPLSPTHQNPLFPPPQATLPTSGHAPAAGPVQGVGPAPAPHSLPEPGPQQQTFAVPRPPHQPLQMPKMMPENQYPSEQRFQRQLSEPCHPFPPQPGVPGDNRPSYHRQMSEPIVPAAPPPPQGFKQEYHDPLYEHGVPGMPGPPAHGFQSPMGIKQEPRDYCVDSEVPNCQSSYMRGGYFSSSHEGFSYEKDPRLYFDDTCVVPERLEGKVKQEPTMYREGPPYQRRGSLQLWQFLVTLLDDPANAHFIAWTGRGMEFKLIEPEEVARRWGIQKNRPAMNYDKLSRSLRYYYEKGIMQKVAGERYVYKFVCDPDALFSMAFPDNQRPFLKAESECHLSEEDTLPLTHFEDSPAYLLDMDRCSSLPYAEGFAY
# Method in brief: as §1
# HSF1 = HSF1 (Homo sapiens, UniProt Q00613 1-529); conditions: protein: recombinant; tags: N-terminal GST; chain copies: 3; dsDNA, one strand shown
# Chain of HSF1 (Q00613 whole entry): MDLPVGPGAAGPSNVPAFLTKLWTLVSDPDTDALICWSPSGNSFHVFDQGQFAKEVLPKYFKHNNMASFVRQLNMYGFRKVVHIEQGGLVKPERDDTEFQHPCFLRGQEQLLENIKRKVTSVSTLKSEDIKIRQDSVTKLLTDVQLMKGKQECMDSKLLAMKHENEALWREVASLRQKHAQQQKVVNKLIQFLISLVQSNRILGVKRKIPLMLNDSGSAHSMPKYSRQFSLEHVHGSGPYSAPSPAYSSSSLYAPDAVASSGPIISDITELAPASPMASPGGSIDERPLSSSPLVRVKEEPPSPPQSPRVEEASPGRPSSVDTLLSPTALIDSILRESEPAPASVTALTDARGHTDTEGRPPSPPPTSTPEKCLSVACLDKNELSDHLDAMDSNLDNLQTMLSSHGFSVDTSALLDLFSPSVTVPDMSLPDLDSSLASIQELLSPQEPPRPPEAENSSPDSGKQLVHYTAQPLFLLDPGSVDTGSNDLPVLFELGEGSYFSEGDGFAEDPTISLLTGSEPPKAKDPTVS
# Method in brief: as §1
# SPIC = target: T8, SPIC (Homo sapiens, UniProt Q8N5J4 1-248); conditions: protein: recombinant; tags: N-terminal GST; dsDNA, one strand shown
# T8 sequence: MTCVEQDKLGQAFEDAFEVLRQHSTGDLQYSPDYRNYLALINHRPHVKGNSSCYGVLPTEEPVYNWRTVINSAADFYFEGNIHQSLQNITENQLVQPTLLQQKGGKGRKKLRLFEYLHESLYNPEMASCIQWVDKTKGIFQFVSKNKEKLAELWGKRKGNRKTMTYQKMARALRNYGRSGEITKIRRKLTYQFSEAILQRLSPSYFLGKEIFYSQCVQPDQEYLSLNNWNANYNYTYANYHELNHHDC
# Method in brief: as §1
# ELF4 = ELF4 (Homo sapiens, UniProt Q99607 1-663); conditions: protein: recombinant; tags: N-terminal GST; dsDNA, one strand shown
# Chain of ELF4 (Q99607 whole entry): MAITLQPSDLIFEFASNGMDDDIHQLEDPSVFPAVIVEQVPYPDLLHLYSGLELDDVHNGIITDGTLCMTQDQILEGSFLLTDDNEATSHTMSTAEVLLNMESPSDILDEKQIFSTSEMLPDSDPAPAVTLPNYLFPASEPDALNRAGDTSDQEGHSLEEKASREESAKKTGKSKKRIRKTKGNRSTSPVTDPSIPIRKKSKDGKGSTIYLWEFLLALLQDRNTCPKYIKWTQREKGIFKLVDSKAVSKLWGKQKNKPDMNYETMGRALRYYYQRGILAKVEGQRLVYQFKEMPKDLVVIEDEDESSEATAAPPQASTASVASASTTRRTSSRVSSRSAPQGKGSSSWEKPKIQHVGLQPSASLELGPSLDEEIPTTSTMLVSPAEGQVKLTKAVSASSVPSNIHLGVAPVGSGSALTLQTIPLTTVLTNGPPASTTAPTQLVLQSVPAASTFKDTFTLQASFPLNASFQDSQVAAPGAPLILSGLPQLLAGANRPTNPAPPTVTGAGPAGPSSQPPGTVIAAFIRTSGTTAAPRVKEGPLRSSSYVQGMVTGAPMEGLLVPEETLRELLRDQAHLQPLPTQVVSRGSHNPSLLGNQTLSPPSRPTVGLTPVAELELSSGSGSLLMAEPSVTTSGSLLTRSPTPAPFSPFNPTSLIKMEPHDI
# Method in brief: as §1
# ELK4 = target: T9, ELK4 (Homo sapiens, UniProt P28324-2 1-405); conditions: protein: recombinant; tags: N-terminal GST; dsDNA, one strand shown
# T9 sequence: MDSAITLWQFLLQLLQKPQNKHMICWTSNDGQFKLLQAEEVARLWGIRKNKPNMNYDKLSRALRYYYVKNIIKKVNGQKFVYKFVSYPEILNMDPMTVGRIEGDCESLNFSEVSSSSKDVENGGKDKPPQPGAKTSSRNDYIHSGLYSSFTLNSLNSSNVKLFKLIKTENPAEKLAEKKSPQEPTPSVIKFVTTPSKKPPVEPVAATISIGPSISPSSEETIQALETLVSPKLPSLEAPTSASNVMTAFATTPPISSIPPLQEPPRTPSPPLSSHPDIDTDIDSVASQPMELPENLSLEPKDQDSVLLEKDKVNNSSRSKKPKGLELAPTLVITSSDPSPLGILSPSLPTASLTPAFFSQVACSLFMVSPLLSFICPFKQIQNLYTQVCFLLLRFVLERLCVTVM
# Method in brief: as §1
# ETV2 = target: T10, ETV2 (Homo sapiens, UniProt O00321 1-342); conditions: protein: recombinant; tags: N-terminal GST; dsDNA, one strand shown
# T10 sequence: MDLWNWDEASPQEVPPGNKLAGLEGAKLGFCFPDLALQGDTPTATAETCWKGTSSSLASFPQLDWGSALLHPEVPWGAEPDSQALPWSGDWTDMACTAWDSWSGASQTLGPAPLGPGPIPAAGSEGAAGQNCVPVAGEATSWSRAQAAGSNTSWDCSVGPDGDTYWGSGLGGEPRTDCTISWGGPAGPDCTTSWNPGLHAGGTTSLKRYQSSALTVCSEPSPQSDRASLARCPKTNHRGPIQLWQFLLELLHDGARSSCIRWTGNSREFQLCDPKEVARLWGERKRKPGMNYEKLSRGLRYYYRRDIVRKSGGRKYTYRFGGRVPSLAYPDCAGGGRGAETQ
# Method in brief: as §1
# ELF3 = target: T11, ELF3 (Homo sapiens, UniProt P78545 1-371); conditions: protein: recombinant; tags: N-terminal GST; dsDNA, one strand shown
# T11 sequence: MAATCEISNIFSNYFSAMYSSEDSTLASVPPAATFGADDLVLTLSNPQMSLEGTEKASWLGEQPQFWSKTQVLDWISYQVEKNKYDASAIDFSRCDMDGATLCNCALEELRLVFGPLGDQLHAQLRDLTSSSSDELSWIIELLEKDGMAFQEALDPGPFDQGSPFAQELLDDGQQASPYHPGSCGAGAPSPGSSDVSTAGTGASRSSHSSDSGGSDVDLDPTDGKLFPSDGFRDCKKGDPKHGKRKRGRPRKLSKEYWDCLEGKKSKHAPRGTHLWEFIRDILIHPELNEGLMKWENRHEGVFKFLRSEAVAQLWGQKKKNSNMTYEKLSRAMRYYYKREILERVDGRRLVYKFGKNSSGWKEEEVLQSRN
# Method in brief: as §1
# CRX = CRX (Homo sapiens, UniProt O43186 1-299); conditions: protein: recombinant; tags: N-terminal GST; dsDNA, one strand shown
# Chain of CRX (O43186 whole entry): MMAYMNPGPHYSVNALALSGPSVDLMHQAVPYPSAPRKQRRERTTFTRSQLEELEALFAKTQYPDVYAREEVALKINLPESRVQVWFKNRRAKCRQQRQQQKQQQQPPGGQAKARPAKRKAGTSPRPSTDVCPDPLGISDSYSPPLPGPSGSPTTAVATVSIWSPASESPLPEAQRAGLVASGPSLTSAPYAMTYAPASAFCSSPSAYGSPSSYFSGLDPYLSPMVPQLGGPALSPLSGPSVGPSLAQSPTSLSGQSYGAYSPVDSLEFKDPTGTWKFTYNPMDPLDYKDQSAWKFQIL
# Method in brief: as §1
# ETV1 = ETV1 (Homo sapiens, UniProt P50549 1-477); conditions: protein: recombinant; tags: N-terminal GST; dsDNA, one strand shown
# Chain of ETV1 (P50549 whole entry): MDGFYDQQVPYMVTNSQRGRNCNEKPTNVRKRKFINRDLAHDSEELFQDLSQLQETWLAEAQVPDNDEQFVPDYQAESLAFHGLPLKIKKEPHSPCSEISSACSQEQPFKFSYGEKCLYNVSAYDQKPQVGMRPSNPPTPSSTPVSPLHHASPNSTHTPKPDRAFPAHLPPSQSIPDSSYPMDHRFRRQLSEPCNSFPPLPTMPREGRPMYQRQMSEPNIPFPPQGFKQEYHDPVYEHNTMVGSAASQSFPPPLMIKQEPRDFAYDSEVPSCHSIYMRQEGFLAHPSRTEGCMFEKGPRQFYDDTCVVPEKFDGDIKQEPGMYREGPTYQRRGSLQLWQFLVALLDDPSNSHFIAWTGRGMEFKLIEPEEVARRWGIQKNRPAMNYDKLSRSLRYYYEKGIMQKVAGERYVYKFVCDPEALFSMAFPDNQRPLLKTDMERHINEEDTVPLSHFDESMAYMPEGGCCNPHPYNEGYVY
# Method in brief: as §1
sequence,measurement,setting,value
AAATGA,binding signal,FLI1,"1.23 fold enrichment (6-mer frequency, TF over GST control)"
same,binding signal,ELK1,"1.32 fold enrichment (6-mer frequency, TF over GST control)"
same,binding signal,GABPA,"1.26 fold enrichment (6-mer frequency, TF over GST control)"
same,binding signal,ERG,"1.3 fold enrichment (6-mer frequency, TF over GST control)"
same,binding signal,ELF1,"1.26 fold enrichment (6-mer frequency, TF over GST control)"
same,binding signal,EHF,"1.23 fold enrichment (6-mer frequency, TF over GST control)"
same,binding signal,SPI1,"1.45 fold enrichment (6-mer frequency, TF over GST control)"
same,binding signal,SPIB,"1.37 fold enrichment (6-mer frequency, TF over GST control)"
same,binding signal,ELK3,"1.26 fold enrichment (6-mer frequency, TF over GST control)"
same,binding signal,FEV,"1.26 fold enrichment (6-mer frequency, TF over GST control)"
same,binding signal,ETV5,"1.32 fold enrichment (6-mer frequency, TF over GST control)"
same,binding signal,HSF1,"1.12 fold enrichment (6-mer frequency, TF over GST control)"
same,binding signal,SPIC,"1.54 fold enrichment (6-mer frequency, TF over GST control)"
same,binding signal,ELF4,"1.29 fold enrichment (6-mer frequency, TF over GST control)"
same,binding signal,ELK4,"1.29 fold enrichment (6-mer frequency, TF over GST control)"
same,binding signal,ETV2,"1.36 fold enrichment (6-mer frequency, TF over GST control)"
same,binding signal,ELF3,"1.41 fold enrichment (6-mer frequency, TF over GST control)"
same,binding signal,CRX,"1.16 fold enrichment (6-mer frequency, TF over GST control)"
same,binding signal,ETV1,"1.29 fold enrichment (6-mer frequency, TF over GST control)"
